# In the library only some 3.3% were active in any assay of this set; here they are far more common.
# USP2a block: USP2a (human) protease inhibition | USP2 core, Ub-CHOP2 coupled fluorogenic reporter, 485/531 | Potency, µM (titrated, usually from 38.3 µM), inactives show at the top dose activity change, negative = inhibition, usual class: inhibitors | 330,000 tested, 0.01% active;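 also: potency is read from the fitted curve at half-maximal effect; plate controls were DMSO wells for no effect and full inhibition by NEM control for full effect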
#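 Cell-free coupled assay: 10nM USP2 core preincubated 30min RT with compound in Tris-HCl pH 8.0/CaCl2/CHAPS buffer, then 25nM Ub-CHOP2 and 25nM reporter substrate; fluorescence (Ex 485/Em 531) read after 60min RT, normalized to NEM inhibition, concentration-response curves fitted.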
# PLK1 PBD block: PLK1 (human) polo-box domain binding inhibition; 360,000 tested, 2.8% active; Plk1 PBD binding of FITC phosphopeptide, fluorescence polarization; Potency, µM, without a hit: max response, negative = inhibition, most hits filed as inhibitors; P53350; AID 720504; also: potency is read from the fitted curve at half-maximal effect; series mostly up to about 57 µM; nearly all actives have a fitted effect of over 65% in size
# Target sequence (P53350 whole entry, looked up, the tested form may be a part): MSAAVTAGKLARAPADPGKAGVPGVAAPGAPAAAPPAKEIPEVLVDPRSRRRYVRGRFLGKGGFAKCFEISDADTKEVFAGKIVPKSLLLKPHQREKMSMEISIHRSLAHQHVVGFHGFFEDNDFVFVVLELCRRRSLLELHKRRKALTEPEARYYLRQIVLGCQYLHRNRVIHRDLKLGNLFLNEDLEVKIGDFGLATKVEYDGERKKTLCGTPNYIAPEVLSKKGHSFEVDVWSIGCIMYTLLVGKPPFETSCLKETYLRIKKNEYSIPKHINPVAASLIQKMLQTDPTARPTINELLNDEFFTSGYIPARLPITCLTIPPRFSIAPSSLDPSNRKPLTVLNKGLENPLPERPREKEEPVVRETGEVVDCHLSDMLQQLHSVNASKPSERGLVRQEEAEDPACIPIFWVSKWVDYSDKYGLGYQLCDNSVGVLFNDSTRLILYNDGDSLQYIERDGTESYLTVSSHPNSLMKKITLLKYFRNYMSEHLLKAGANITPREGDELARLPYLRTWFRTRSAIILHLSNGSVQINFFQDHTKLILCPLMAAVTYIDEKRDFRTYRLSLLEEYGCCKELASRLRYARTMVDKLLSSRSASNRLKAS
# WRN inhibitor: inhibitors of human WRN helicase | Q14191 | WRN helicase unwinding, fluorescent forked duplex, kinetic | Potency, µM (top dose mostly 114 µM), for inactives: at the highest dose activity change, negative = inhibition, hits mostly inhibitors | 360,000 tested, 0.46% active; also: potency is read from the fitted curve at half-maximal effect; nearly all actives have a fitted effect of over 55% in size
#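 Fluorescence dequenching readout, ex 525 nm/em 598 nm, kinetic mode: forked duplex DNA (100 nM final) with adjacent fluorophore and quencher unwound by WRN (20 nM final) with 2 mM ATP. Compound preincubation 15 min, room temperature.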
# PI5P4Ka inh: inhibitors of human PI5P4K alpha; max response, %; P48426; 330,000 tested, 1.2% active; PI5P4Kalpha enzyme, ADP-Glo luminescence, 60 min; active compounds read low; active = max response of -50% or lower; inconclusive = between -30% and -50%; inactive = -30% or higher; also: value at the top dose of about 77 µM
#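 Luminescence from ADP-Glo served as readout of PI5P4Kalpha activity in a qHTS format. Reaction: enzyme, substrate, compound, ATP at 5 microM final, 60 min at RT.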
# USP1 inh: inhibitors of human USP1/UAF1 deubiquitinase; Potency, µM (titrated, usually from 57.1 µM), without a hit: at the top dose activity change, negative = inhibition, usual class: inhibitors; AID 743255; recombinant USP1/UAF1, Ub-Rhodamine cleavage fluorescence; 390,000 tested, 0.23% active; O94782; also: potency is read from the fitted curve at half-maximal effect; nearly all actives have a fitted effect of over 60% in size
#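 USP1/UAF1 complex (1 nM) preincubated 15 min at room temperature with compound, then Ub-Rho substrate (150 nM final) added. Kinetic fluorescence at 480/540 nm over 6 reads at 60 s intervals; 50 mM HEPES pH 7.8, 0.5 mM EDTA, 0.1 mg/ml BSA, 1 mM TCEP, 0.01% Tween-20.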
# * hit, by the source's call; ? = inconclusive; . = not tested or not shown; ! = not active in a repeat; [ ] = dose if it differs, or a comment. Unless noted, calls follow the shape of the dose curve; as a rule, active = well fitted curve in the direction sought with a large enough effect; inconclusive = small, poorly fitted or top-dose-only effect, or another doubt; inactive = no such curve, though single readings can be large; an effect the other way counts as inactive or inconclusive. Unless noted, % is scaled to controls: 0 for no effect and ±100 for the full control effect.
SMILES,USP2a block,PLK1 PBD block,WRN inhibitor,PI5P4Ka inh,USP1 inh
O=C(CCN1C(=O)/C(=C\C=C\c2ccccc2)SC1=S)Nc1cccc(C(=O)O)c1,0%,27µM*,?,?,?
CC(C)CN1CCC(=O)N([C@H](CSc2ccccc2)Cc2ccccc2)CC1,3%,21µM*,2%,-3,-14%
CCOc1cccc(CC(=O)N2CCc3c([nH]c4ccccc34)C2c2ccc(C)cc2)c1OCC (stereo not given),.,.,.,.,-25%
O=C(CCl)N1N=C(c2ccco2)CC1c1ccco1 (stereo not given),2%,?,56µM*,-70*,-12%
CCCCSCc1ccc(C(=O)O)o1,-1%,-8%,-8%,.,-6%
O=C(O)c1cccc(N2C(=O)/C(=C/c3ccc(SCc4ccc(Cl)cc4)o3)SC2=S)c1,2%,?,18µM*,-73*,?
CC(=O)Oc1cc2oc(=O)c3c(c2cc1Cl)CCC3,0%,6µM*,-7%,.,?
CCN1C(=O)/C(=C/C=C2/SCCN2C)SC1=S,12%,25%,-14%,3,25µM*
Cc1ccc(N2C(=O)c3ccccc3C2=O)cc1,0%,9%,-5%,10,-6%
CN(C)CCC(=O)c1ccc(F)cc1,4%,?,-5%,1,?
O=C(NCc1ccc(F)cc1Cl)c1ccc(CSCc2ccccc2Cl)o1,.,.,.,.,-7%
O=C(Cn1ncc(Cl)c(Cl)c1=O)NC(=O)NC1CCCCC1,-3%,-30%,-5%[11.6 µM],-50*,-15%
C/C(=N/NC(=O)c1ccccc1O)c1ccc(N2C(=O)C3CCCCC3C2=O)cc1 (stereo not given),0%,-6%,-8%,-7,-14%
COc1ccccc1NC(=O)c1cnc(SCC(=O)N2CCOCC2)n(C)c1=O,.,.,.,.,7%
COc1ccc(-c2cc(C(C)=O)c(C)n2CCC(=O)NCc2ccc(F)cc2)cc1,.,.,.,.,3%
Cc1ccc(-n2c(=O)c3c4c(sc3n(CC(=O)c3ccc(Cl)cc3)c2=O)CCC4)cc1C,.,.,.,.,-17%
CC(=O)N1c2ccc(S(=O)(=O)N3CCC(C(=O)NCc4ccc(Cl)cc4)CC3)cc2CC1C (stereo not given),1%,7.5µM*,-4%,-28,-3%
O=C(NCCN1CCOCC1)c1cc(S(=O)(=O)Nc2ccccc2F)c(Cl)cc1Cl,0%,34µM*,-2%,2,-14%
CCOc1ccccc1C1C2C(=O)N(c3ccccc3)C(=O)C2ON1c1ccccc1 (stereo not given),-6%,-3%,-14%[57.1 µM],.,-21%
Cc1ccc2nc(-c3ccc(Cl)c(NC(=O)COc4ccc([N+](=O)[O-])cc4)c3)oc2c1,.,.,.,.,-18%
Cc1ccc(NC(=O)CSc2nc3ccccc3nc2Cc2ccccc2)c(C)c1,.,.,.,.,-23%
Cc1ccc2[nH]c(CSc3nnc(NC(=O)COc4ccccc4)s3)cc(=O)c2c1,.,.,.,.,-9%
CSCC[C@H](NC(=O)c1ccc(Br)o1)c1nnc2ccccn12,2%,11µM*,2%,-9,-5%
O=C(O)CSc1cc(NS(=O)(=O)c2ccc(Br)cc2)c2ccccc2c1O,-2%,4.7µM*,50µM*,?,35µM*
C=CCSc1ncc(C(=O)OCC)c(N)n1,1%,-12%,-8%,5,-12%
SMILES,USP2a block,PLK1 PBD block,WRN inhibitor,PI5P4Ka inh,USP1 inh
COCCN1C(=O)/C(=C/c2ccc(N3CCCC3)cc2)SC1=S,?,26%,-34%,-2,5µM*
Cc1ccc(-n2ccnc2SCC(=O)N(CC(C)C)C2CCS(=O)(=O)C2)c(C)c1 (stereo not given),-1%,11µM*,7%,-23,-13%
Cc1ccccc1NC(=S)NCc1cccn1C,-6%,-2%,2%,8,-17%
Oc1ccc2ccccc2c1/C=N/c1nc2c(s1)CCCC2,3%,13µM*,-19%,-12,-8%
NC(=O)/C(=N\OC(=O)c1ccco1)c1nc(-c2ccc(Br)cc2)cs1,4%,5.3µM*,-32%,-69*,-19%
CC(C)C(=O)N1CCN(c2ccccc2NC(=O)c2ccc(Br)o2)CC1,1%,-6%,2%,-4,-10%
O=C1CC(SC(=S)C2CCCC2=O)C(=O)N1 (stereo not given),.,13µM*,35µM*,-80*,-10%
CS(=O)(=O)N1CCCc2cc(C(=O)Nc3cccc(C(F)(F)F)c3)ccc21,.,.,.,.,-26%
Cc1c(Cl)cnc(NC(=O)COC(=O)c2ccc([N+](=O)[O-])s2)c1Cl,6%,?,?,-79*,18µM*
O=C(O)CSc1c(-c2ccccc2)[nH]c2ccccc12,-1%,-8%,-2%,6,0%
CCOC(=O)c1c(-c2ccc(F)cc2)csc1NC(=O)C1CC=CCC1C(=O)O (stereo not given),-1%,24µM*,-27%,-8,-20%
CC(=O)c1c(C)nc2ccccc2c1N,0%,2%,-3%,2,-2%
O=C(CN1C(=O)c2cccnc2Oc2ccc(Cl)cc21)Nc1cccc(C(F)(F)F)c1,.,.,.,.,7%
Cc1cc(SCc2ccc([N+](=O)[O-])cc2)nc(=O)[nH]1,-5%,-27%,-6%[11.6 µM],-59*,-2%
CC(Sc1nc(N)c2c3c(sc2n1)CSC(C)(C)C3)C(=O)Nc1ccccc1 (stereo not given),-12%,8.4µM*,-18%,-15,?
Fc1ccc(-c2csc3ncnc(Cl)c23)cc1,0%,21µM*,-22%,1,-20%
O=C(O)c1ccc(Cn2cc(/C=C\[N+](=O)[O-])c3ccccc32)o1,1%,27µM*,?,-8,-3%
COc1cccc(C(=O)Nc2nnc(S(=O)(=O)N3CCCc4ccccc43)s2)c1,.,.,.,.,-13%
CCOc1ccc(-n2c(N)c(C(=O)N3CCN(C)CC3)sc2=S)cc1,3%,-8%,0%,2,-15%
CCOc1ccc(N(C)C(=O)c2oc(=O)c3ccccc3c2-c2ccccc2)cc1,.,.,.,.,-23%
C[C@H](CO)N1C[C@H](C)[C@@H](CN(C)Cc2ccc(C(=O)O)cc2)Oc2c(NC(=O)Cc3ccccc3)cccc2C1=O,0%,2%,-4%,0,-17%
Nc1cccc2c1C(=O)N(C(=O)c1ccco1)C2=O,4%,-19%,6%,1,-10%
CCCSc1cc(NCCOC(C)=O)c([N+](=O)[O-])c2nonc12,1%,?,16%,3,-15%
CCCCN(Cc1cccs1)S(=O)(=O)c1cc(-c2cc(C)no2)ccc1C,.,.,.,.,-3%
CCC1(C)Cc2sc3c(=O)[nH]c(=S)[nH]c3c2CO1 (stereo not given),0%,11µM*,2%[57.1 µM],-24,-3%
CCSC1(SCC)N=C(N)C2(C#N)C(c3ccc(F)cc3)C12C#N (stereo not given),3%,9.5µM*,-22%,3,-7%
Cc1cc(C2=NNC(=NC3CC3)SC2)c(C)n1-c1ccccc1F,1%,27µM*,6%,?,-14%
